# Measured values: PubChem BioAssay
# Active and inactive are the calls of the source. Unless noted, no stated cut-off is given here; in the data, active means parasite load remaining mostly below about 12% (no sharp cut-off); inactive means mostly above about 10%.
# Key:
# [1] = liver-stage malaria parasite growth inhibition, primary screen, cell-based, HepG2, luciferase luminescence, HepG2 viability (AID 624349);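 further: 100% = mean of DMSO negative control wells on the same plate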; conditions: P. berghei liver stage in HepG2, luciferase luminescence, concentration not given here; parasite load remaining: stronger effect = lower value; viability: measured here: HepG2 viability without parasites
# [2] = stimulators of nuclear beta-catenin in C2C12, primary screen, imaging, WNT3A-conditioned medium, mouse C2C12, NPC library (AID 1117326; in the data active means nuclear beta-catenin stimulation mostly above about 4.2%, no sharp cut-off; inactive means mostly below about 10%); conditions: stronger effect = higher value
# [3] = stimulators of insulin release from INS-1E, primary screen, cell-based, 5 mM glucose, NPC library (AID 1117329;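 active means compound raises insulin release from rat beta cells at 5 mM glucose, no numeric limit stated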); conditions: rat INS-1E insulin secretion, at 10 µM, stronger effect = higher value
# [4] = growth inhibition of GSK3B-pretreated HCT116 cells – cell-based, CellTiter-Glo, 0.2 to 20 µM (AID 1117336;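 active means compounds lowering colon cancer cell viability after pretreatment blocking the GSK3B kinase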); conditions: HCT116 viability after GSK3B inhibitor, at 20 µM, stronger effect = higher value
# [5] = inhibition of endothelial tube formation, primary screen, imaging, VEGF stimulated, CD31 staining, tube area, NPC library (AID 1117340;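 active means compound that reduces growth-factor-driven endothelial tube area in a mixed cell culture, no cutoff stated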); conditions: VEGF-stimulated ADSC/ECFC co-culture, at 10 µM, stronger effect = higher value
# [6] = glucagon-like peptide 1 release enhancers, primary assay, NCI-H716 cell line, NPC library (AID 1117341;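 active means compound raises GLP1 secretion from the human gut endocrine cells, with no numeric limit stated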); conditions: NCI-H716 cells, at 10 µM, stronger effect = higher value
# [7] = HCT116 colon cancer cell growth inhibition, primary screen, CellTiter-Glo luminescence, NPC library (AID 1117342;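 active means compounds that lower survival of HCT116 colon cancer cells in the luminescence readout, no numeric limit stated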); conditions: at 20 µM (top of the series)
# [8] = CellTiter-Glo luminescent readout of SW480 viability loss, NPC library primary (AID 1117343;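 active means compounds that lower viability of the colon cancer cells in the luminescence readout, with no numeric limit stated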); conditions: CellTiter-Glo luminescence; at 20 µM (top of the series) unless noted
# [9] = decreased DLD-1 cellular survival, CellTiter-Glo luminescent readout, NPC compound collection, primary HTS (AID 1117346;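 active means compounds that lower survival of DLD-1 colon cancer cells in the luminescence readout, no cutoff given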); conditions: DLD-1 viability, CellTiter-Glo luminescence; at 20 µM (top of the series)
# [10] = differential killing of epithelial or mesenchymal cells, primary screen, imaging, PC-3E GFP, TEM4-18 mCherry, co-culture (AID 1345086;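 active means compounds killing one labelled cell type while sparing the other, by normalised counts and ratio limits, not self-fluorescent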;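 on all read-outs here: cells exposed to compound for 72 h before imaging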;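 on red/green cell ratio (normalised): normalised mesenchymal count divided by normalised epithelial count so high means epithelial killing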); conditions: imaging cell counts, at 1 µM; for red/green cell ratio (normalised): actives lie on both sides, counts scaled to control wells, 1 = unselective
# [11] = sensitizers of A549 cells to miR-34 induction, primary screen, imaging, A549 dox-inducible miR-34, nuclei and caspase counts (AID 1347080;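 active means compounds whose cell count with miR-34 switched on is under 0.7 times the count with it off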); conditions: A549 miR-34 inducible, Hoechst nuclei count, 48 h
# [12] = viability rescue of complex I mutant cybrids, primary screen, cell-based, galactose medium, ATP luminescence (AID 1645843;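 active means z-score of at least 1.8 in each of two replicates, scored against plate mean and spread of sample wells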;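 further: positive z means more ATP and so rescue of galactose-driven cybrid death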); conditions: complex I mutant cybrid cells, 72 h, stronger effect = higher value
# [13] = target: NAD(+) hydrolase SARM1 (Homo sapiens) (UniProt Q6SZW1); assay: SARM1 TIR NADase inhibitors, cell lysate, NAD-Glo luminescence (AID 1508614;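 active means compound whose remaining NAD level is above about 45 nM, limit read from the data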); conditions: SAM-TIR HEK293T lysate NADase, at 1 µM, stronger effect = higher value
# [14] = measured here: epithelial PC-3E GFP cell survival
# [15] = measured here: mesenchymal TEM4-18 mCherry cell survival
# [16] = stronger effect = lower value, cell number ratio, induced over uninduced
# [17] = measured here: relative caspase fold change +Dox/-Dox
# [18] = measured here: total cells with miR-34 induction, stronger effect = lower value
# [19] = measured here: total cells without miR-34 induction
# NAD(+) hydrolase SARM1 (Homo sapiens), sequence (Q6SZW1 whole entry, looked up): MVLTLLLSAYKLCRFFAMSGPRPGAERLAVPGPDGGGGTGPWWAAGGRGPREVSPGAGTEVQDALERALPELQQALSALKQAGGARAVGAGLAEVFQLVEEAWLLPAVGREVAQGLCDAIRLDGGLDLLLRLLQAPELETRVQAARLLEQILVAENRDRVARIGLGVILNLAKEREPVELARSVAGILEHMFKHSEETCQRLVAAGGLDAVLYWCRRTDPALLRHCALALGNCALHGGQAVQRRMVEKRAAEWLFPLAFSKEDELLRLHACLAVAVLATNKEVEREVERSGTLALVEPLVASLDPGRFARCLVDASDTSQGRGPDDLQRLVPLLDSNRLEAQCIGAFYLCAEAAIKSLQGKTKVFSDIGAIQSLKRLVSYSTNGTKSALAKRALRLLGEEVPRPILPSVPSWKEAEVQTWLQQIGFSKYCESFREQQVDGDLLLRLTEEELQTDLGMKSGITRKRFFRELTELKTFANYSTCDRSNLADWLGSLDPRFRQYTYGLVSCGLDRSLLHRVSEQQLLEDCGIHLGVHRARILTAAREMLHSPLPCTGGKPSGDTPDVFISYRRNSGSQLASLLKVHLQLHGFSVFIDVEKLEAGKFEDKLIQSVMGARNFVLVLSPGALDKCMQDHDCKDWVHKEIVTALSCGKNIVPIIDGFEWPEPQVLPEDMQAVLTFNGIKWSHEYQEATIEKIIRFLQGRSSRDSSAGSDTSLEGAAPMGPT
SMILES,parasite load remaining [1],viability [1] [%],nuclear beta-catenin stimulation ([2]; at 10 µM),"nuclear beta-catenin stimulation ([2]; stimulation, at 2 µM) [%]",insulin secretion stimulation [3],viability decrease [4],tube area decrease [5],GLP1 secretion stimulation [6],inhibition of viability [7],viability decrease (inhibition) [8],viability decrease (inhibition) [9],red/green cell ratio (normalised) [10],"normalised cell number [10, 14]","normalised cell number [10, 15]","fold change [11, 16]","fold change [11, 17]","cell count [11, 18]","cell count [11, 19]",z-score [12],remaining NAD [13]
COc1cc(N)c(Cl)cc1C(=O)NC1CCN(CCCOc2ccc(F)cc2)CC1OC (stereo not given),96.4% (inactive),81.1,13% (inactive),3.1,7.5% (inactive),20.6% (inactive),-0.4% (inactive),13.3% (inactive),53.9% (active),66.7% (active),22.4% (inactive),0.95 (inactive),0.93,0.88,0.948 (inactive),1.94,8510,8980,-0.435 (inactive),
CC1=C(C/C=C(\C)CCC[C@H](C)CCC[C@H](C)CCCC(C)C)C(=O)c2ccccc2C1=O,21.8% (inactive),93.1,0.3% (inactive),-0.8,-2.6% (inactive),-3.55% (inactive),23.9% (inactive),2.3% (inactive),-10.9% (inactive),-45.3% (inactive),-6.65% (inactive),1.1 (inactive),0.92,1.01,0.94 (inactive),3.52,11600,12300,,10 nM (inactive)
O=C(OOC(=O)c1ccccc1)c1ccccc1,39% (inactive),82.1,2.3% (inactive),0.3,-1.3% (inactive),-5.45% (inactive),-15.4% (inactive),-3.2% (inactive),1.1% (inactive),10% (inactive),18.9% (inactive),1.04 (inactive),1.11,1.15,0.948 (inactive),3.94,10800,11400,,10 nM (inactive)
CCOC(=O)c1ccc(O)cc1,75.1% (inactive),94.6,-0.6% (inactive),0.9,5.1% (inactive),1.8% (inactive),-5% (inactive),2.1% (inactive),4.1% (inactive),29.4% (inactive),11.2% (inactive),0.82 (inactive),1.05,0.86,0.873 (inactive),1.39,10900,12500,,10 nM (inactive)
CC(C)=CCC/C(C)=C/CO,123% (inactive),71.1,-0.1% (inactive),3,0.7% (inactive),-10.3% (inactive),12.4% (inactive),-1.8% (inactive),1.77% (inactive),-1.7% (inactive),-8.2% (inactive),0.92 (inactive),1.13,1.03,,,,,,
